Compounds without any hit were thinned out: in the full panel of roughly 79,000, 15% have a hit. Unmarked numbers belong to inactive results. The source made the active and inactive calls. Cut-off read from the data, not from the text of the source: active = growth inhibition above about 70%; inactive = the rest.
What was measured:
[1] = NCI Yeast Anticancer Drug Screen. Data for the rad50 strain (AID 155);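 note: 0% = growth of vehicle-only cultures of the same strain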; settings: S. cerevisiae rad50 strain growth inhibition, stronger effect = higher value
Method in brief: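 Vehicle-treated cultures provide the reference for the growth inhibition reported for compound-exposed, repair-deficient yeast.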

[2] = NCI Yeast Anticancer Drug Screen. Data for the mec2-1 strain (AID 157); settings: S. cerevisiae mec2-1 strain, stronger effect = higher value
Method in brief: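 Yeast mec2-1 mutant treated with compound. Readout: growth inhibition vs vehicle controls.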

[3] = NCI Yeast Anticancer Drug Screen. Data for the sgs1 mgt1 strain (AID 161);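 note: 0% = growth of cultures given vehicle only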; settings: S. cerevisiae sgs1 mgt1 strain, stronger effect = higher value
Method in brief: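 Test agents were incubated with a DNA-repair-mutant yeast strain. Growth was then read and compared against vehicle-treated controls.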

[4] = NCI Yeast Anticancer Drug Screen. Data for the cln2 rad14 strain (AID 165);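 note: 0% = growth equal to vehicle treated cultures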; settings: S. cerevisiae cln2 rad14 strain, stronger effect = higher value
Method in brief: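 cln2 rad14 yeast strain; compound exposure; growth inhibition read vs vehicle controls.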

[5] = NCI Yeast Anticancer Drug Screen. Data for the bub3 strain (AID 167); settings: S. cerevisiae bub3 mutant strain, stronger effect = higher value
Method in brief: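 Mutant yeast screening strain plus compound; vehicle-treated cultures serve as the 0% inhibition reference.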

[6] = NCI Yeast Anticancer Drug Screen. Data for the mlh1 rad18 strain (AID 175); settings: S. cerevisiae mlh1 rad18 strain growth inhibition, stronger effect = higher value
Method in brief: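 Yeast w/ defined DNA-repair lesions; compound exposure; growth vs vehicle controls → % inhibition.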

[7] = at 5.0 µM (retest, dose inferred, filed as 0.5)
[8] = at 50.0 µM (retest, dose inferred, filed as 5.0)

| Compound | growth inhibition [1, 7] | growth inhibition [1, 8] | growth inhibition ([1]; at 50.0 µM) | growth inhibition [2, 7] | growth inhibition [2, 8] | growth inhibition ([2]; at 50.0 µM) | growth inhibition [3, 7] | growth inhibition [3, 8] | growth inhibition ([3]; at 50.0 µM) | growth inhibition [4, 7] | growth inhibition [4, 8] | growth inhibition ([4]; at 50.0 µM) | growth inhibition [5, 7] | growth inhibition [5, 8] | growth inhibition ([5]; at 50.0 µM) | growth inhibition [6, 7] | growth inhibition [6, 8] | growth inhibition ([6]; at 50.0 µM) |
| --- | --- | --- | --- | --- | --- | --- | --- | --- | --- | --- | --- | --- | --- | --- | --- | --- | --- | --- |
| Clc1nc(Cl)c(Cl)c(-c2ccccc2)n1 | 35% | 75% (active) | 90.3% (active) | 29% | 70% (active) | 92.7% (active) | 18% | 77% (active) | 89% (active) | 17% | 73% (active) | 84.8% (active) | 12% | 86% (active) | 85% (active) | 55% | 77% (active) | 87.3% (active) |
| Cc1c(NC(=O)CCl)c(=O)oc2c(C)c3occc(=O)c3cc12 | 59% | 97% (active) | 96.8% (active) | 16% | 93% (active) | 83.8% (active) | 7% | 89% (active) | 90.8% (active) | 10% | 85% (active) | 29.3% | 10% | 91% (active) | 79.2% (active) | – | – | – |
| O=c1c(Cl)cc2nc3ccccc3sc-2c1Cl | 21% | 72% (active) | 84% (active) | 42% | 84% (active) | 6.5% | 33% | 79% (active) | 83.8% (active) | 1% | 54% | -0.05% | 38% | 85% (active) | 80.5% (active) | – | – | – |
| Cc1ccc2c(c1)C(O)(c1ccccc1)C(c1ccccc1)C(c1ccccc1)O2 (configuration not stated) | 78% (active) | 83% (active) | 93.9% (active) | 56% | 92% (active) | 94.3% (active) | 69% | 87% (active) | 93.7% (active) | 59% | 62% | 90.4% (active) | 87% (active) | 91% (active) | 89.5% (active) | – | – | – |
| CCCCCCCCCCNC(=O)C[n+]1cccc(C(=O)NCc2ccccc2)c1 | 8% | 99% (active) | 99.5% (active) | -1% | 100% (active) | 99.7% (active) | 5% | 100% (active) | 99.5% (active) | 14% | 99% (active) | 98.8% (active) | 8% | 99% (active) | 99.4% (active) | 11% | 99% (active) | 99.5% (active) |
| CCCOC(=O)COc1ccccc1C(=O)OCCC | 5% | 10% | -1.2% | 2% | 7% | -15.5% | 0% | 11% | 6% | 13% | 15% | 14.9% | 10% | 44% | 23.2% | 0% | 13% | -11.4% |
| CCCCN(C)N=Nc1c(C(N)=O)n[nH]c1C(C)C | 14% | 84% (active) | 79.7% (active) | -8% | 21% | 24.4% | -4% | 52% | 29.4% | -3% | -5% | 1.15% | -4% | -10% | -24.2% | – | – | – |
| O=[N+]([O-])c1ccc(N2CCCC(n3cccc3)C2)c([N+](=O)[O-])c1 (configuration not stated) | 7% | 38% | 47.6% | -2% | 5% | 46.2% | 4% | 27% | 61.3% | 12% | 49% | 50.2% | -9% | 50% | 67.6% | 1% | 55% | 48.5% |
| CN(C)CCN(C)CCC(=O)/C=C/c1ccccc1 | 95% (active) | 99% (active) | 87.9% (active) | 100% (active) | 99% (active) | 84.3% (active) | 98% (active) | 99% (active) | 99.5% (active) | 86% (active) | 99% (active) | 96% (active) | 99% (active) | 99% (active) | 98.2% (active) | 99% (active) | 99% (active) | 99.5% (active) |
| CCN(CC)c1ccc(N=Nc2ccc(Br)cn2)c(O)c1 | -1% | 51% | 96.8% (active) | -4% | 84% (active) | 95.5% (active) | -3% | 79% (active) | 97.1% (active) | -2% | 46% | 94.7% (active) | 1% | 71% (active) | 97.2% (active) | -1% | 77% (active) | 97.2% (active) |
| CCS(=O)(=O)C(C(O)C(O)C(O)C(O)CO)S(=O)(=O)CC (configuration not stated) | -3% | -6% | 16.2% | -2% | -6% | 8.95% | -2% | -2% | 7.25% | 0% | -10% | 43.5% | 0% | 4% | -2% | -4% | -10% | -7.05% |
| Cc1ccc(S(=O)(=O)OC2COC3C(OS(=O)(=O)c4ccc(C)cc4)COC23)cc1 (configuration not stated) | -2% | -13% | 19.6% | -7% | 4% | 9.8% | 12% | -27% | 26.4% | 1% | -5% | 46% | 0% | -11% | 96.6% (active) | -39% | -63% | 4% |
| CCOC(=O)/C(=C\N1C(=O)/C(=C\C(C)=C\c2ccccc2)SC1=S)C(=O)c1ccccc1 | -8% | 0% | 55% | -10% | 22% | 58% | -3% | 14% | 52.5% | -18% | 2% | 57% | -8% | 39% | 70.2% (active) | -2% | 20% | 77% (active) |
| CC(=O)Oc1ccc2cc(-c3ccccc3OC(C)=O)c(=O)oc2c1 | 12% | 23% | 48.1% | -11% | -15% | 43.7% | 3% | 30% | 77.2% (active) | -6% | 31% | 30.2% | -15% | 8% | 57.8% | 12% | 0% | 74.5% (active) |
| Fc1ccc(C2SCc3nc4ccccc4n32)cc1Cl (configuration not stated) | 32% | 78% (active) | 91.3% (active) | 27% | 72% (active) | 93% (active) | 37% | 90% (active) | 94.3% (active) | 24% | 69% | 92.5% (active) | 33% | 88% (active) | 91.8% (active) | 41% | 89% (active) | 92.1% (active) |
| CC(=O)O[C@@H]1CO[C@H]2O[C@H]3[C@@H](C(C=O)=C[C@H](O)[C@@H]4C5=C(C(C)C)CC[C@]5(C)CC[C@@]34C)[C@@]2(O)C1=O | 99% (active) | 99% (active) | 92.1% (active) | 99% (active) | 100% (active) | 92.8% (active) | 97% (active) | 100% (active) | 92.7% (active) | 94% (active) | 98% (active) | 91% (active) | 97% (active) | 99% (active) | 91.3% (active) | – | – | – |
| S=C(Nc1cc(Cl)c(Cl)cc1Cl)SCc1ccccc1 | 14% | 97% (active) | 98.7% (active) | 8% | 99% (active) | 99.3% (active) | 30% | 99% (active) | 99.2% (active) | 12% | 98% (active) | 97.8% (active) | 39% | 99% (active) | 99.2% (active) | 55% | 99% (active) | 99% (active) |
| CC1C(=O)C(C)C(c2ccccc2)N(C)C1c1ccccc1 (configuration not stated) | 81% (active) | 98% (active) | 99% (active) | 42% | 99% (active) | 99.1% (active) | 81% (active) | 98% (active) | 99.3% (active) | 31% | 98% (active) | 99% (active) | 42% | 95% (active) | 99.4% (active) | 63% | 98% (active) | 99.1% (active) |
| c1c2c(cc(-n3nnc4c3CCCCCC4)c1-n1nnc3c1CCCCCC3)CCCCCC2 | 30% | 30% | 89.4% (active) | 26% | 26% | 90.5% (active) | 23% | 23% | 89.5% (active) | 17% | 17% | 91.1% (active) | 7% | 7% | 90.4% (active) | 27% | 27% | 87.3% (active) |
| CC1(C)C(=O)C(C(Cl)(Cl)Cl)=C(Cl)C(=O)C1(Cl)Cl | 64% | 97% (active) | 52.5% | 27% | 96% (active) | 42.1% | 38% | 93% (active) | 64.9% | 49% | 89% (active) | 48.8% | 56% | 96% (active) | 51.1% | – | – | – |
